Screens as filed in PubChem.
A selection: hits, their analogues and other compounds. The true share with any hit is near 2.8%.
HEK293 viab: reduces viability of HEK-293 SNCA reporter cells; 150,000 compounds, 0.12% hits; Potency, µM (titrated, usually from 57.1 µM), inactives show at the highest dose activity change, negative = cytotoxicity, usual class: cytotoxic; AID 1671193; HEK-293-SNCA-luc viability, GF-AFC fluorescence, 24 h;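 further: potency means the concentration at half of the fitted maximal effect; 0% = DMSO-treated cells and -100% = medium-only wells without cells; nearly all actives have a fitted effect of over 30% in size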
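Cytotoxicity counterscreen: after 24 h compound treatment of genome-edited SNCA-luciferase HEK-293 cells, live-cell protease substrate GF-AFC read by fluorescence after 30 min; activity scaled between DMSO (0%) and medium-only (-100%), curves Hill-fitted.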
KDM5B inh: inhibitors of human KDM5B histone demethylase. Q9UGL1. KDM5B demethylase, FDH-coupled NADH fluorescence (FDH is formaldehyde dehydrogenase). Potency, µM (series often up to 57.7 µM), usual class: inhibitors. 220,000 compounds, 2.6% hits; further: potency means the concentration at half of the fitted maximal effect; 0% is about no effect; nearly all actives have a fitted effect of over 70% in size
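Here, H3K4me3 peptide (12.5 µM in substrate mix) is demethylated by KDM5BΔAP, 200 nM final, after 10 min compound exposure. Formaldehyde product is coupled through FDH (0.25 U/mL in mix) to NADH fluorescence; 30-min ΔRFU feeds dose-response curves.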
SNCA expr inh: inhibitors of alpha-synuclein (SNCA) gene expression; 140,000 compounds, 0.17% hits; Potency, µM (titrated, usually from 57.2 µM), for the others: at the top dose activity change, negative = inhibition, actives largely listed as inhibitors; HEK-293 SNCA-luciferase knock-in, luminescence, 24 h;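 further: potency means the concentration at half of the fitted maximal effect; plate controls were DMSO cells for no effect and cell-free wells for full effect; nearly all actives have a fitted effect of over 45% in size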
IP6K1 inhibitor: inhibitors of human IP6K1; 140,000 compounds, 0.81% hits; AID 1645851; IP6K1 kinase, ADP-Glo luminescence, 2 h; stronger effect = lower value; activity change, % (series mostly up to about 58 µM); Q92551; in the data active means activity change below about -25%; further: on the % scale 0 is the no-effect control and ±100 the full control effect
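ADP-Glo luminescence measures ADP made by human IP6K1 during a 2 h RT reaction with ATP/IP6 (mix at 1.3 mM/130 uM); top library doses 57.5 and 19.1 uM final.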
* hit, by the source's call; i = inactive; ? = inconclusive; nt = no result shown; [ ] = another dose, or the depositor's remark. Unless noted, the call rests on the fitted dose curve; in most records, active means well fitted curve in the direction sought with a large enough effect; inconclusive means small, poorly fitted or top-dose-only effect, or another doubt; inactive means no such curve, though single readings can be large; an effect the other way counts as inactive or inconclusive.

SMILES	HEK293 viab	KDM5B inh	SNCA expr inh	IP6K1 inhibitor
COc1ccccc1C1CNC(=O)c2nc(-c3cc(C(C)(C)C)[nH]n3)[nH]c2C1 (configuration not stated)	-1%	i	14%	7
Cc1cc(C)nc(N2CCN(C(=O)C3CCN(CC(N)=O)CC3)CC2)n1	4%	28µM*	?	0
CCNc1ncnc2sc3c(c12)CCN(Cc1cccnc1)C3	2%	?	-20%	-3
COc1cccc(-c2ccc(CN3CCCC(NC(=O)c4ccc(F)cc4)C3)cc2)c1 (configuration not stated)	?	nt	21%	-4
Cn1ncc2c(C(=O)NCc3ccc(F)cc3)cc(-c3cccc(F)c3)nc21	nt	nt	nt	8
O=c1cc(-c2ccccn2)oc2c(-c3ccc(CO)cc3)nccc12	-4%[87.6 µM]	28µM*	?	8
CCC1C(=O)N(C)c2cnc(Nc3ccc(C(=O)NC4CCC(N5CCN(CC6CC6)CC5)CC4)cc3OC)nc2N1C(C)C (configuration not stated)	24µM*	nt	nt	-8
COc1ccccc1-c1ccnc(N[C@H]2CO[C@H]3[C@@H]2OC[C@@H]3NC(=O)c2ccccc2)n1	-2%[87.6 µM]	35µM*	-16%[87.6 µM]	-8
CN(C)c1ccc(NC(=O)c2ccccc2)cc1	nt	i	nt	nt
CC(=O)Nc1ccc(S(=O)(=O)N2C[C@@H]3C[C@H](C2)c2ccc(-c4ccc5ccccc5c4)c(=O)n2C3)cc1	5%	25µM*	40%	7
CCCn1nc(C(=O)N2CCN(c3ccccn3)CC2)c2ccccc2c1=O	nt	i	nt	nt
Cc1ccc2[nH]c(=O)c(CCC(=O)NCCN3CCc4ccccc4C3)cc2c1	2%	?	0%	28
Fc1ccc(-c2ccnc3nc(C4CCCO4)nn23)cc1 (configuration not stated)	5%	?	-3%	9
Cn1cc(-c2cc3c(ccn3Cc3ccncc3)c(N3CCOCC3)n2)cn1	11%[87.6 µM]	i	-30%[87.6 µM]	2
O=C(Nc1cccc(C(F)(F)F)c1)c1c(-c2ccc(F)cc2)nc2n1CCS2(=O)=O	nt	i	nt	nt
O=C(Cn1ccn2nc(-c3ccccc3)c(CO)c2c1=O)NCCc1ccc(Cl)cc1	-4%	28µM*	38%	0
Cc1cc(C)c2c(=O)cc(CSc3nnc(-c4cccc(F)c4)n3C)[nH]c2c1	nt	i	nt	nt
COCCN1CCC2(C1)CN(C)c1ccc(C(=O)Nc3ccc(F)cc3)cc12 (configuration not stated)	-7%[87.6 µM]	?	-2%[87.6 µM]	10
O=C(NCc1nnc2cc(-c3nc(C4CC4)no3)ccn12)c1ccccc1Cl	-4%	22µM*	-29%	36
CC(C)Oc1ccc(CNC(=O)c2ccc(Cn3ccn4nc5c(c4c3=O)CCCC5)cc2)cc1	-7%	25µM*	-23%	4
CCc1nc2c(NC(=O)c3ccc(F)c(Cl)c3)cccn2n1	-1%	25µM*	18%	14
CN(C)C(=O)COC(=O)c1cc(-c2ccc(C3CCNCC3)cc2)c2ccc(-c3ccc(C(F)(F)F)cc3)cc2c1	30µM*	nt	nt	2
CC(=O)Nc1ccc(OC/C=C/c2ccccc2)cc1	nt	i	nt	nt
CC(C)c1ccc(S(=O)(=O)c2nnn3c2nc(N2CCCCC2)c2ccccc23)cc1	1%	89µM*	-26%	10
CC(=O)N1CCCC2(C1)CN(C)c1ccc(C(=O)NCC3CC3)cc12 (configuration not stated)	3%[87.6 µM]	28µM*	25%[87.6 µM]	-2
SMILES	HEK293 viab	KDM5B inh	SNCA expr inh	IP6K1 inhibitor
O=C(NCCc1nc(-c2cccnc2)no1)C1NCCc2[nH]cnc21 (configuration not stated)	-1%	i	?	14
COC(=O)CNC(=O)c1nc(C(C)(C)C)c2ccccn12	14%[87.6 µM]	126µM*	37%[87.6 µM]	-8
CN1CCOc2c(C(=O)NCCc3cnc[nH]3)cc(-c3ccccc3)cc21	-13%[87.6 µM]	32µM*	?	-17
O=C(Nc1ccc(Cl)cc1)c1nc2c(o1)CCN(CC1CC1)CC2	5%[87.6 µM]	i	52%[87.6 µM]	9
COc1cc(OC)cc(-c2nc(C3CC(=O)N(c4ccc(C)cc4)C3)no2)c1 (configuration not stated)	6%	32µM*	-20%	0
O=C(c1ccc(C(F)(F)F)cc1)N1CCC2(CC1)CCN(CCc1ccccc1)c1ccccc1O2	-12%	i	-14%	11
O=C(COc1ccc(F)c(Cl)c1)N1CCC(c2nc3ccccc3o2)CC1	nt	i	nt	nt
Cc1cc(C)c2c(CC(=O)Nc3ccc(S(=O)(=O)N4CCCCC4)cc3)coc2c1	-11%	i	22µM*	-6
O=c1c2cc(-c3cccs3)nn2ccn1CC(O)c1ccc(F)cc1 (configuration not stated)	8%	16µM*	31%	9
O=C(NCc1cccnc1)c1cccnc1N1CC2CC(C1)[C@H]1CCCC(=O)N1C2 (some centres not stated)	2%	28µM*	-17%	11
CN1CCN(C(=O)c2ccc(-c3ccc(N4CCCCC4)nc3)cc2)CC1	-10%	?	21%	-4
COc1ccc(C(C)NC(=O)c2cc3c(N4CCSCC4)nc(C)cn3n2)cc1OC (configuration not stated)	4%	6.3µM*	?	6
COc1ccc(C(=O)N2CCN(c3nnc4ccccn34)CC2)cc1OC	-4%	25µM*	-22%	8
Cc1ccc(-c2nc(C3CC(=O)N(c4ccc(F)cc4)C3)no2)cc1 (configuration not stated)	19%	i	-9%	-2
CCN(Cc1ccncc1)C(=O)CCC1CCN(S(=O)(=O)c2ccccc2)CC1	2%	i	-7%	20
Cc1c(-c2ccccc2F)[nH]c2ccc(CNC(=O)Cn3ccc(=O)[nH]c3=O)cc12	-10%	32µM*	50%	-3
O=C(CSc1nc(C2CC2)nc2ccccc12)NC1CCCC1	nt	i	nt	nt
O=C(Cn1nc2c(cc1=O)CCCCC2)NC1CCCc2c1[nH]c1c(Cl)cccc21 (configuration not stated)	13%	i	-10%	7
COc1ccc(NC(=O)CCc2ccnc(N3CCCC3)c2)c(C)c1	-14%	25µM*	8%	-17
c1ccc(OCc2noc(-c3ccc(NCC4CCCCO4)nc3)n2)cc1 (configuration not stated)	-9%	?	133%	13
CN(C)CCNC(=O)c1ccnc(-c2nnc3ccc(Nc4ccccc4)nn23)c1	0%[87.6 µM]	i	-16%[87.6 µM]	-11
CCc1cnc(N2CCC(COc3ccc4c(cnn4CC[S+](C)(=O)[O-])c3)CC2)nc1	-1%	32µM*	-29%	-12
COc1nccnc1NC1CCN(C(=O)NC2CCCC2)CC1	-1%	28µM*	-2%	-7
O=C(/C=C/c1ccc2ccc(Cl)cc2n1)NC1CCCCC1	nt	i	nt	nt
